Source: PubChem BioAssay (National Center for Advancing Translational Sciences (NCATS))
Only some compounds are listed: those with a hit (about 6.8% of all), similar ones and a draw of the others.
KB-3-1 cytotox = KB-3-1 parental cell cytotoxicity; KB-3-1 viability, CellTiter-Glo ATP luminescence, 72 h; hit rate 1.4% among 400,000; Potency, µM (titrated, usually from 46.1 µM), actives largely listed as cytotoxic; also: % is scaled to controls: 0 for no effect and ±100 for the full control effect; nearly all actives have a fitted effect of over 60% in size
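Luminescent ATP read-out (CellTiter-Glo) measures survival of drug-naive KB-3-1 cells after 72 h compound exposure at 37 °C. Titration series was screened from lowest to highest concentration, with DMSO vehicle plates as background controls.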
KB-V1 cytotox = kills drug-selected multidrug resistant KB-V1 cells; Potency, µM (highest dose often 46.1 µM), usual class: cytotoxic; hit rate 3.4% among 400,000; KB-V1 MDR cells viability, CellTiter-Glo, 72 h; also: % is scaled to controls: 0 for no effect and ±100 for the full control effect; nearly all actives have a fitted effect of over 60% in size
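Cytotoxicity toward P-gp-expressing KB-V1 cells was determined as loss of CellTiter-Glo luminescence after 72 h at 37 degrees C. Compounds were tested in quantitative HTS format across a concentration range, with curves fitted to normalized data.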
TSG101-PTAP inh = blocks PTAP/TSG101 interaction to inhibit HIV-1 budding; Q99816; AID 493005; 340,000 tested, under 10 active; Fluorescence polarization, FITC-PTAP peptide / Tsg101 binding; Potency, µM (top dose mostly 115 µM), without a hit: at the highest dose activity change, negative = inhibition, actives largely listed as inhibitors; active = well fitted inhibition curve with a large enough effect in the main read-out, with a control signal flat, not every such curve was filed as active; inconclusive = small, poorly fitted or top-dose-only effect, or effect the other way, or a change in a side signal; inactive = no such curve, though single readings can be large or run the other way; also: % of control where 0% means no effect
Target sequence (Q99816 whole entry, looked up): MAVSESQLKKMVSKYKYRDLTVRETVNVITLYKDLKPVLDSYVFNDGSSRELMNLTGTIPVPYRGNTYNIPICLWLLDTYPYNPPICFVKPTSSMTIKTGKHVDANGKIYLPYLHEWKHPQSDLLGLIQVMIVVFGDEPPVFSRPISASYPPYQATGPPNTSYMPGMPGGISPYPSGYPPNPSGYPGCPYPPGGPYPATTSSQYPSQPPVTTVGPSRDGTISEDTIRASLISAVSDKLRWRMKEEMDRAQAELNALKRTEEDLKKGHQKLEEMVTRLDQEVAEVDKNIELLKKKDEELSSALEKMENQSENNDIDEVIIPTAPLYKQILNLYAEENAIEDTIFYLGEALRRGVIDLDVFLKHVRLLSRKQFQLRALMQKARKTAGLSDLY
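Tsg101 binding domain (10 uM final) was mixed with compound and a FITC-labeled PTAP peptide (50 nM final) in HEPES pH 7.5 buffer with NaCl, Tween 20, EDTA and TCEP; fluorescence polarization was read after 20 min at r.t.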
MCF10A rereplic = DNA re-replication induction in MCF 10a cells. hit rate 2.9% among 350,000. MCF 10A DNA re-replication, Hoechst nuclear intensity, 48 h. Potency, µM (highest dose often 46.1 µM), for inactives: at the highest dose activity, positive = re-replication, hits mostly activators; also: % of control where 0% means no effect; nearly all actives have a fitted effect of over 50% in size
PINK1 modulator = PINK1 expression modulation | PINK1 immunofluorescence, high-content cytometry, 24 h | Potency, µM (series often up to 76.6 µM), for the others: top-dose activation (PINK1 increase), actives largely listed as activators | hit rate 0.2% among 410,000 | AID 624263; active = well fitted activation curve with a large enough effect; inconclusive = small, poorly fitted or top-dose-only effect; cell line not stated here; also: % of control where 0% means no effect; nearly all actives have a fitted effect of over 65% in size
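PINK1 protein, normally rapidly degraded, was detected by immunofluorescence after 24 hour compound treatment of a stable cell line. Titration data (5 concentrations) came from laser-scanning cytometry, with CCCP-treated wells as controls.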
SW480 rerep = DNA re-replication induction in SW480 cells. SW480 DNA re-replication, Hoechst DNA content imaging, 48 h. Potency, µM (top dose mostly 46.1 µM), for inactives: at the top dose re-replication activation, most hits filed as activators. hit rate 1.8% among 340,000. AID 624297; also: % of control where 0% means no effect; nearly all actives have a fitted effect of over 55% in size
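Quantitative HTS format with DMSO vehicle controls; 48 hr drug incubation at 37 C, then 40 min Hoechst staining and scanning imager measurement at 405 nm excitation.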
* marks the source's active call; other numbers are inactive results; i = inactive; ? = inconclusive; · = not tested or not shown; [ ] = another dose, or the depositor's remark. Unless noted, calls follow the shape of the dose curve; as a rule, active = well fitted curve in the direction sought with a large enough effect; inconclusive = small, poorly fitted or top-dose-only effect, or another doubt; inactive = no such curve, though single readings can be large; an effect the other way counts as inactive or inconclusive. Potency is read from the fitted curve at half-maximal effect.

SMILES	KB-3-1 cytotox	KB-V1 cytotox	TSG101-PTAP inh	MCF10A rereplic	PINK1 modulator	SW480 rerep
Cc1ccc2cc3c(NC(=O)c4ccco4)nn(CC(C)C)c3nc2c1	i	?	-1%	?	14%	9.2µM*
C[C@@H]1C(c2ccccc2)=NN(c2ccc(Br)cc2)[C@H]1C(=O)N1CCOC1=O	?	i	2%	15µM*	1%	?
Cc1nc(-c2ccc3c(c2)CCC(=O)N3)cs1	?	1.3µM*	-5%	-1%	0%	-119%
COc1ccc(C(=O)c2sc(Nc3cccc(OC)c3)c(C(=O)Nc3cccc(C)c3C)c2N)cc1	?	?	-7%	1.5µM*	-2%	?
CCOc1cc(/C=C2/C(=O)ON=C2C)ccc1OCc1ccccc1F	i	?	-1%	?	·	23µM*
CCOC(=O)Nc1ccc2c(c1)C(=NO)c1ccccc1-2	?	8.2µM*	-3%	?	-6%	-1%
Cc1ccc(C2=NC(c3ccccc3)=Nc3ccc(Cl)cc3N2)cc1	i	i	·	·	2%	·
CCOc1ccc(NC(=O)CN2CCN(c3ccccc3C)CC2)cc1S(=O)(=O)N1CCCC1	i	4.1µM*	-1%	-4%	1%	0%
CCOC(=O)c1sc2nc(C)cc(C)c2c1N	i	i	-10%	18µM*	0%	?
O=C(Nc1ccccc1)N(CCc1nc2ccccc2[nH]1)C1CCCC1	i	16µM*	·	7%	1%[38.3 µM]	4%
Cc1ccc(-c2csc(NC(=O)c3ccc4c(=O)n5c(nc4c3)CCCCC5)n2)cc1	i	10µM*	0%	?	1%	·
COc1ccc(-c2cc(C(F)(F)F)n3ncc(C(=O)N(C)Cc4ccccc4)c3n2)cc1	i	i	-10%	?	-3%	23µM*
CCN(CC)S(=O)(=O)c1cccc(C(=O)Nc2cccnc2)c1	i	21µM*	-9%	-3%	6%[38.3 µM]	-4%
CCn1c(COc2ccccc2)nnc1SCC(=O)Nc1cc(OC)ccc1OC	i	13µM*	-7%	3%	-3%	4%
Cc1cccc(CCNC(=O)c2sc3nc4n(c(=O)c3c2C)CCCC4)c1	i	i	·	·	3%	·
O=C(COc1ccc2ccccc2c1)NC1CC(=O)N(c2ccccc2)C1 (stereo unspecified)	·	·	·	·	1%	·
Cc1ccc(-c2ccc(/C=N/NC(N)=S)o2)cc1	i	?	-5%	?	0%	-14%
O=C(O)CCCCCCCCCCP(=O)(c1ccccc1)c1ccccc1	i	i	-8%	-9%	0%	-11%
O=C(Cn1c(=O)c2sccc2n(Cc2cccc([N+](=O)[O-])c2)c1=O)NCCc1ccccc1	i	8.2µM*	0%	19%	4%	0%
CCOC(=O)c1cc2sccc2n1CC(=O)N1CCCc2ccccc21	i	?	-2%	-7%	·	2%
COC(=O)C1=CO[C@@H](O[C@H]2OC(CO)C(O)C(O)C2O)C2C1CC(O)C2C (stereo partly specified)	·	·	·	·	1%	·
CCc1nc2c(OCc3cc(Cl)cc(Cl)c3)cccn2c1N(C)C(=O)Nc1ccccc1OC	?	21µM*	·	·	0%	·
NCCCCCc1nnc(SCc2ccc(F)cc2)o1	i	i	·	·	0%	·
Clc1ccc(N2CCN(c3ncnc4c3nc3n4CCCC3)CC2)cc1	·	·	·	·	2%	·
Cc1ccc2nc(SCC(=O)Nc3cccc(F)c3)nc(=O)n2c1	?	9.2µM*	-2%	8%	-2%	-6%
SMILES	KB-3-1 cytotox	KB-V1 cytotox	TSG101-PTAP inh	MCF10A rereplic	PINK1 modulator	SW480 rerep
CCOc1ccc(NC(=O)CN2CCN(CC(=O)Nc3ccccc3OCC)CC2)cc1	i	i	·	·	-1%	·
O=C(Cn1ncc(Cl)c(Cl)c1=O)NC1CCCCC1	?	i	-6%	1.3µM*	0%	1.3µM*
O=C(CN1CCN(S(=O)(=O)c2ccc(F)cc2)CC1)Nc1ccc(Cl)c(C(F)(F)F)c1	?	16µM*	-4%	?	5%	?
Cc1sc2ncnc(N3CCC(C(=O)Nc4ccc(Br)cc4Br)CC3)c2c1C	?	5.8µM*	0%	18%	0%	0%
CCC1Oc2ccccc2N(CC(=O)NCc2ccccc2)C1=O (stereo unspecified)	·	·	·	·	1%	·
Cc1cc(C)cc(N2CC(O)=C(c3nc4ccccc4c(=O)[nH]3)C2=N)c1	15µM*	?	-5%	?	24%	?
COc1cccc(NC(=O)CSc2ncc(S(=O)(=O)c3ccc(C)c(C)c3)c(=O)[nH]2)c1	i	i	·	·	-1%	·
Cc1cc(=O)n2ccccc2c1C#N	i	i	-5%	-4%	-6%[38.3 µM]	-10%
CC(=O)c1c(C)nn(CC(O)COc2ccc3ccccc3c2)c1C (stereo unspecified)	i	7.3µM*	0%	3%	2%	-3%
O=C(c1ccc(Cl)c(S(=O)(=O)N2CCOCC2)c1)N1CCN(c2ccccn2)CC1	i	i	-4%	2%	3%	1%
CC1(C)CC(=O)C(C=Nc2ccc(O)c(N=CC3=C(O)CC(C)(C)CC3=O)c2)=C(O)C1	i	i	-1%	-2%	2%	-6%
Cc1ccc(C)c(CSc2nc3[nH]ncc3c(=O)[nH]2)c1	1.2µM*	0.52µM*	1%	?	8%	3.7µM*
CCOCCCNC(=O)CSCc1nc(-c2ccc(SC)cc2)oc1C	i	i	-5%	4%	-2%	-8%
COc1ccccc1Nc1cc2cc(Br)ccc2c(=O)[nH]1	7.3µM*	?	-2%	21µM*	16%	?
Cc1ccc(NC(=O)CCc2c(C)nc3c(-c4ccccc4)c(C)nn3c2C)c(C)c1	i	i	·	·	2%	·
CC(C)N(C(=O)[C@H]1C[C@H](CC(=O)NCCCN(C)C)C(=O)N2CCc3c([nH]c4cc(-c5ccco5)ccc34)[C@]12C)C(C)C	i	i	-6%	?	-2%	?
CCN1CCN(c2cc3c(cc2F)c(=O)c(S(=O)(=O)c2cc(C)cc(C)c2)cn3CC)CC1	·	·	·	·	21%	·
Cc1ccc(NC(=O)CN(C)C(=O)c2ccc3[nH]c4c(c3c2)CC(C)CC4)cc1 (stereo unspecified)	?	15µM*	-3%	?	-1%	?
O=[N+]([O-])c1ccc(Cl)c(C2Nc3cccc4cccc(c34)N2)c1	10µM*	?	-2%	166%[0.0737 µM]	3%	1%
